# Assay results reported in PubChem BioAssay AID1347075 (National Center for Advancing Translational Sciences (NCATS), 2019).
# About 5,500 (1.4%) of roughly 400,000 compounds were called active. Roughly 9% stayed inconclusive and do not appear here. The entries come from a sample that favours actives as a whole. Unmarked numbers belong to inactive results. Calls come from the whole dose curve; as a rule, active = well fitted cell-killing curve with a large enough effect; inconclusive = small, poorly fitted or top-dose-only effect, or effect the other way; inactive = flat fitted curve, though single readings scatter.
# Assay: qHTS assay for MDR1-selective chemotherapeutics: Primary screen using the parental adenocarcinoma cell KB-3-1; note: nearly all actives have a fitted effect of over 60% in size
# Settings: KB-3-1 viability, CellTiter-Glo ATP luminescence, 72 h; series mostly up to 46.1 µM; activity change, negative = cytotoxic: at the top concentration
# Summary of the method: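 KB-3-1 parental drug-naive adenocarcinoma cells in DMEM/10% FBS, incubated 72 h at 37 C with pin-transferred compounds across a concentration series. Viability by CellTiter-Glo luminescence; concentration-response curves fitted after normalization.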
# % is set by controls: 0 for no effect and ±100 for the full control effect; potency is the fitted concentration of half-maximal effect.
Compound,"activity change, negative = cytotoxic [%]",Potency
Cc1ccc(-c2nc(CS(=O)(=O)CC(=O)NCc3ccccc3Cl)c(C)o2)cc1,16.7,–
NC(=O)Nc1ccc(C(=O)OCC(=O)NC2CCCc3ccccc32)cc1 (stereo unspecified),3.73,–
CCOC(=O)c1ccc(N2C(=O)c3[nH]nc(-c4ccccc4)c3C2c2ccc(C(C)C)cc2)cc1 (stereo unspecified),–,18.4 µM (active)
CCN(CC)c1ccc(/C=N/NC(=O)c2cnccn2)c(O)c1,–,0.731 µM (active)
CN(C)C1=C2C=CC=CC2/C(=C2/C=Cc3ccccc32)C=C1 (stereo unspecified),-5.52,–
CCN(CC)C(=O)CSc1nnc(CNc2ccc(F)cc2)n1Cc1ccco1,-10.8,–
COc1cc(C(O)c2nc(-c3cccc(C(=O)O)c3)cs2)ccc1F (stereo unspecified),0,–
O=C1/C(=C\c2ccc([N+](=O)[O-])cc2)CS(=O)(=O)C/C1=C/c1ccc([N+](=O)[O-])cc1,–,1.46 µM (active)
Cn1c(=O)c2c(nc(SCC(=O)Nc3ccc(F)cc3)n2Cc2ccc(Cl)cc2)n(C)c1=O,-5.05,–
CCN1CCN(C(c2cccnc2)c2cc(Cl)c3cccnc3c2O)CC1 (stereo unspecified),–,7.31 µM (active)
CN(C)c1cccc2ccccc12,21.8,–
CCOc1ccc(-n2c(SCC(=O)Nc3cc(C(=O)O)ccc3Cl)nc3ccccc3c2=O)cc1,-4.78,–
COc1ccccc1CN1CCC(CNC(=O)c2cnn(-c3ccccc3Cl)c2C2CCN(C(=O)OC(C)(C)C)CC2)CC1,-12.9,–
O=c1c2cccnc2n(Cc2cccc(F)c2)c(=O)n1Cc1ccccc1Cl,4.6,–
CCOC(=O)c1cc2occc2n1CC(=O)NC1CCC(C)CC1 (stereo unspecified),1.34,–
Cc1cccn2c(=O)c3cc(C(=O)NCCN4CCOCC4)c(=N)n(Cc4cccnc4)c3nc12,–,8.2 µM (active)
COC(=O)COc1cccc2c(=O)n(CC(=O)NCc3ccccc3)ccc12,–,6.51 µM (active)
O=C(CSc1nc2c(c(=O)[nH]1)CN(Cc1ccc3c(c1)OCO3)CC2)Nc1cc(F)ccc1F,1.29,–
Cc1ccc(-c2ccc(CN3C(C(C)C)C(=O)N(Cc4cn(CCC5OCCO5)nn4)CCS3(=O)=O)cc2)cc1 (stereo unspecified),–,18.4 µM (active)
O=C(c1ccc(Oc2ccc(Cl)cc2)c([N+](=O)[O-])c1)N1CCCC1,-4.08,–
CCCc1nc2sc3c(c2c(=O)n1NC(=O)CCCl)CCCC3,–,23.1 µM (active)
CCOc1n[nH]c(-c2ccccc2)n1,47.7,–
Cn1cc(S(=O)(=O)N2CCCCCC2)cc1C(=O)N1CCN(c2ccc(F)cc2)CC1,-0.904,–
O=C(NC1CCCCC1)c1ccc(Cn2c(SCc3ccccc3)nc3cccnc32)cc1,7.78,–

Compound,"activity change, negative = cytotoxic [%]",Potency
CCOC(=O)C1=C(CCc2ccccc2)NC(=O)NC1c1ccc2ccccc2c1 (stereo unspecified),–,23.1 µM (active)
COc1cc(OC)c(NC(=O)c2nc(-c3ccncc3)no2)cc1Cl,-2,–
CC1CCN(c2ccc(C(=O)NCc3ccc4c(c3)OCO4)cc2[N+](=O)[O-])CC1,3.15,–
COC(=O)c1ccc(NC(=O)c2cc(S(=O)(=O)N3CCC(C)CC3)cn2C)cc1,-7.89,–
O=C(Nc1ccc2c(c1)OCO2)c1cc(-c2cccc(Cl)c2)on1,17.7,–
Cc1ccc(CN2CCCn3nc(C(=O)NCc4ccccc4Cl)cc3C2=O)cc1,-19.7,–
Cc1ccc(C)c(N2C(=O)N(Cc3c(F)cccc3Cl)c3ccccc3S2(=O)=O)c1,-18.6,–
CCOc1ccc(NC(=O)Cn2c(=O)n(CCCC(=O)NCc3ccc4c(c3)OCO4)c(=O)c3ccccc32)cc1,0.92,–
CS(=O)c1ccc(/C=C2\C=Cc3ccccc32)cc1 (stereo unspecified),32.2,–
O=C1/C(=C\c2ccccc2Cl)SC(=S)N1CCC(=O)N1CCCc2ccccc21,–,23.1 µM (active)
COc1cc(OC)cc(C(=O)N[C@H](C(=O)Nc2nc3ccccc3[nH]2)C(C)C)c1,–,1.64 µM (active)
CNc1ccc(-c2nc(-c3ccccc3C)no2)cc1[N+](=O)[O-],-1.62,–
Cc1ccn2c(-c3csc(Nc4ccc(C(=O)O)cc4)n3)c(C)nc2c1,-6.25,–
CC[C@]1(O)C[C@@H]2CN(CCc3c([nH]c4ccccc34)[C@@](C(=O)OC)(c3cc4c(cc3OC)N(C)[C@H]3[C@@](O)(C(=O)OC)[C@H](OC(C)=O)[C@]5(CC)C=CCN6CC[C@]43[C@@H]65)C2)C1,–,0.164 µM (active)
Cc1cccc2sc(N(CCCN(C)C)C(=O)CCS(=O)(=O)c3ccccc3)nc12,–,20.6 µM (active)
CC1CCN(C(=O)c2ccc(S(=O)(=O)Cc3cc(F)ccc3F)c([N+](=O)[O-])c2)CC1,–,23.1 µM (active)
O=S(=O)(NC1CC1)c1ccc(Cl)cc1,-3.47,–
COc1cc2nc(SCc3ccc(F)cc3)n3nc(CCn4c(C)nc5ccccc54)nc3c2cc1OC,13.2,–
Cc1ccc(Oc2c(C(F)(F)F)oc3c(CN4CCCCC4)c(O)ccc3c2=O)cc1,5,–
O=C(CSc1ccccc1)Nc1ccc(C(=O)Nc2cccc(O)c2)cc1,-0.55,–
Cc1nc2nc(SCC(=O)N(Cc3ccccc3)C(C)C)nn2c(C)c1Cc1ccccc1Cl,-11.4,–
CC1Cc2ccccc2N1S(=O)(=O)c1ccc(Cl)nc1 (stereo unspecified),4.04,–
Cc1[nH]c2ccc(C(=O)N3CCN(C)CC3)cc2c1C,2.76,–
Cc1ccc(Cl)cc1NC(=O)CCS(=O)(=O)c1ccc(Br)s1,10.5,–

Compound,"activity change, negative = cytotoxic [%]",Potency
CCOC(=O)c1c(NC(=O)CSc2cn(CCNC(=O)c3cccc(C(F)(F)F)c3)c3ccccc23)sc2c1CCC2,9.88,–
Cc1c(CN2CCC(CO)(CCOc3ccccc3)CC2)[nH]c2ccc(Cl)cc12,–,14.6 µM (active)
COc1ccc2ncc3c(-c4ccc(C)c(C)c4)nn(CC(=O)NC4CCCC4)c3c2c1,1,–
CC1=C(C(=O)OCc2ccc(C)cc2)C(c2c(Cl)cccc2Cl)CC(=O)N1 (stereo unspecified),1.29,–
COc1cc(C(=O)Nc2ccc(OCc3cc(=O)n4cc(C)sc4n3)cc2)cc(OC)c1OC,-3.16,–
CC(NC(=O)c1ccccc1SCC(=O)N1CCCC1)c1ccccc1 (stereo unspecified),-7.79,–
COc1ccc(Cl)cc1NC(=O)CN(C)C(=O)c1cc(-c2cccs2)nn1-c1ccccc1,–,20.6 µM (active)
COc1cc(CNC(=O)c2cc3n(n2)CCCN(Cc2cccc(F)c2)C3=O)cc(OC)c1OC,–,inactive
Cc1cccc(C(=O)NCCc2nc3ccccc3n2Cc2ccccc2Cl)c1,-12,–
CSc1oc(-c2cccs2)nc1S(=O)(=O)c1ccc(Br)cc1,0.965,–
COc1cc(CCC(=O)N2CCN(c3ccccc3Cl)CC2)cc(OC)c1OC,3.22,–
O=C(Cc1ccc([N+](=O)[O-])cc1)NCCc1ccc2c(c1)OCO2,-4.66,–
CN1CCN(c2ccc(NC(=O)c3ccc4c(c3)OCCO4)cc2Cl)CC1,-15.3,–
COc1ccccc1CNC(=O)CCn1c(=O)sc2ccccc21,2.78,–
CC(=O)c1ccc(N2CCN(c3nc4c(S(=O)(=O)c5ccccc5)nnn4c4ccc(Cl)cc34)CC2)cc1,1.16,–
COc1cc(OC)c2c(-c3cccc(-c4cccc(N)c4)c3)cc(=O)oc2c1,–,4.11 µM (active)
COc1cc(NC(=O)Cn2nc(-c3ccc(C)c(C)c3)ccc2=O)cc(OC)c1,5.25,–
CC(=O)Nc1ccc(NC(=O)c2cc3sccc3n2Cc2ccc(F)cc2)cc1,3.11,–
CCCSc1nc2sc3c(c2c(=O)n1-c1cccc(Br)c1)CC(C)(C)OC3,-5.87,–
Cc1ccc2nc(COc3cccc(NC(=O)c4cccc(Cl)c4)c3)cc(=O)n2c1,2.14,–
CCOc1ccc(CCNC(=O)c2ccc3c(c2)sc2nc(-c4ccc(F)cc4)cn23)cc1OCC,-10.9,–
CCOc1ccccc1CNC(=O)C1CCCN(S(=O)(=O)c2ccc3c(ccn3C)c2)C1 (stereo unspecified),-11.1,–
COc1ccc(NC(=O)CSc2nccn2Cc2ccc3c(c2)OCO3)cc1,15.4,–
Nc1nc(N)c(N=O)c(N)n1,-6.75,–

Compound,"activity change, negative = cytotoxic [%]",Potency
CSc1nn(Cc2cccc(C)c2)c(N)c1S(=O)(=O)c1ccccc1,-14.3,–
Cc1ccc(-c2nn(CCC(=O)Nc3ccc(Cl)c(Cl)c3)c(=O)c3ccccc23)cc1,2.54,–
COc1ccccc1OCCCn1c(-c2ccc(Cl)cc2)nc2ccccc2c1=O,1.77,–
CCc1ccccc1N1CN(Cc2ccco2)CNC1=S,2.61,–
COCCNC(=O)c1ccc2c(c1)N=C(C)c1cc(C)ccc1S2,–,0.651 µM (active)
Cc1c(Cl)cccc1-c1ccc(CNCCCSc2nnnn2C)o1,-9.56,–
CC(C)C(=O)Nc1cccc(NC(=S)NC(=O)C(c2ccccc2)c2ccccc2)c1,–,20.6 µM (active)
CCOc1ccc(/C=C(\C#N)c2nc3ccccc3c(=O)[nH]2)cc1OC,8.7,–
COc1ccc(Cn2cc(C(=O)c3ccc(C)cc3)c(=O)c3cc(OC)c(OC)cc32)cc1,11.2,–
CNC(=O)c1ccc(-c2nc(CN3CCc4ccccc43)c(C)o2)cc1,-9.03,–
Cc1sc2ncn(CC(=O)N3CCN(c4ccc(F)cc4)CC3)c(=O)c2c1S(=O)(=O)N1CCN(c2ncccn2)CC1,-0.197,–
CN(c1ccccc1)S(=O)(=O)c1ccc(NC(=O)COc2ccccc2)cc1,0,–
CCOC(=O)c1c(C)oc2nc(C)nc(N(CC(C)C)CC(C)C)c12,3.41,–
CCCS(=O)(=O)N1CCC(n2c(C(F)(F)F)nc3cccnc32)CC1,-14.7,–
COc1ccc(N(C)C(=O)C2CCN(S(=O)(=O)c3cc(Br)cc4c3N(C(C)=O)CC4)CC2)cc1,7.14,–
Cc1cccc2c(=O)cc(CSc3ccccc3NC(=O)C(C)C)[nH]c12,0,–
CCOc1ccc(CNC(=O)c2cc(-c3ccc(Cl)s3)nc3ccccc23)cc1,7.73,–
Cc1cc(C(=O)CSc2nc(N)cc(=O)[nH]2)c(C)n1-c1cccc(F)c1,–,5.8 µM (active)
COc1ccc(Nc2cc(=O)n(-c3ccccc3)c3c2c(=O)n(C)c(=O)n3C)cc1,43,–
COc1ccc(C)cc1Nc1nc2ccccc2c2nnc(C)n12,-1.35,–
COc1ccc(NC(=O)N2CCCn3nc(C)cc32)cc1OC,-2.38,–
CCCCn1c(=N)c(S(=O)(=O)c2ccccc2)cc2c(=O)n3cccc(C)c3nc21,0.0272,–
COc1cc(-c2c(-c3ccc4c(c3)OCO4)noc2C)ccc1F,–,3.26 µM (active)
COC(=O)c1cc(OCC(=O)NC2CCCc3ccccc32)cc(C(=O)OC)c1 (stereo unspecified),5.25,–
